About 2,000 (36%) of roughly 5,500 compounds were called active. Inconclusive results (about 18%) are left out. No stated cut-off is given here; in the data, active means normalized growth mostly below about 0.91 (no sharp cut-off); inconclusive means no clear call, values can overlap the other calls; inactive means mostly above about 0.92. The list shows a part of the results.
Assay: chemical genetic growth profiling, strain panel (AID 1159580);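 further: tested at 20 µM; growth read once vehicle control cultures reached saturation at 30 °C; 1 = growth at the plate median or of vehicle wells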
Conditions: growth OD

Measured: normalized growth

CC(=O)O[C@H]1CC[C@@]2(C)C(C[C@@H](OC(C)=O)[C@]3(C)C2CC[C@@]2(C)[C@H](c4ccoc4)OC(=O)[C@H]4O[C@]423)C1(C)C (stereo partly drawn)
active: S. cerevisiae deletion strains, locus YKL009W, strain mrt4, stronger effect = lower value 1.47 [resistant]
inactive: S. cerevisiae deletion strains, locus YJL187C, strain SWE1, stronger effect = lower value 1 | S. cerevisiae deletion strains, locus YJR066W, strain TOR1, stronger effect = lower value 0.997 | S. cerevisiae deletion strains, locus YKL068W, stronger effect = lower value 1 | S. cerevisiae deletion strains, locus YKL085W, strain MDH1 (second series), stronger effect = lower value 1.04 | S. cerevisiae deletion strains, locus YKL085W, strain MDH1, stronger effect = lower value 1.04 | S. cerevisiae deletion strains, locus YKL160W, strain elf1, stronger effect = lower value 1.02 | S. cerevisiae deletion strains, locus YKL190W, strain CNB1, stronger effect = lower value 1 | S. cerevisiae deletion strains, locus YKR001C, strain vps1, stronger effect = lower value 1 | S. cerevisiae deletion strains, locus YKR026C, strain gcn3, stronger effect = lower value 0.971 | S. cerevisiae deletion strains, locus YKR091W, strain srl3, stronger effect = lower value 0.991 | S. cerevisiae deletion strains, locus YLL001W, strain dnm1, stronger effect = lower value 0.988 | S. cerevisiae deletion strains, locus YLL026W, stronger effect = lower value 0.995 | S. cerevisiae deletion strains, locus YLL041C, strain sdh2, stronger effect = lower value 0.987 | S. cerevisiae deletion strains, locus YLR027C, strain aat2, stronger effect = lower value 1 | S. cerevisiae deletion strains, locus YLR039C, strain RIC1, stronger effect = lower value 1.01 | S. cerevisiae deletion strains, locus YLR058C, strain SHM2, stronger effect = lower value 1.01 | S. cerevisiae deletion strains, locus YLR102C, strain apc9, stronger effect = lower value 1.02 | S. cerevisiae deletion strains, locus YLR113W, strain HOG1, stronger effect = lower value 0.991 | S. cerevisiae deletion strains, locus YLR221C, strain rsa3, stronger effect = lower value 1.01 | S. cerevisiae deletion strains, locus YLR258W, strain gsy2, stronger effect = lower value 0.994 | S. cerevisiae deletion strains, locus YLR262C, strain YPT6 (second series), stronger effect = lower value 1.05 | S. cerevisiae deletion strains, locus YLR262C, strain YPT6, stronger effect = lower value 1.1 | S. cerevisiae deletion strains, locus YLR268W, strain sec22, stronger effect = lower value 0.999 | S. cerevisiae deletion strains, locus YLR320W, strain mms22, stronger effect = lower value 1.01 | S. cerevisiae deletion strains, locus YLR330W, strain CHS5, stronger effect = lower value 1.01 | S. cerevisiae deletion strains, locus YLR342W, strain FKS1, stronger effect = lower value 0.994 | S. cerevisiae deletion strains, locus YLR357W, strain rsc2, stronger effect = lower value 0.951 | S. cerevisiae deletion strains, locus YLR370C, strain arc18, stronger effect = lower value 0.996 | S. cerevisiae deletion strains, locus YLR371W, strain rom2, stronger effect = lower value 1.01 | S. cerevisiae deletion strains, locus YLR384C, strain iki3, stronger effect = lower value 1 | S. cerevisiae deletion strains, locus YLR418C, strain cdc73, stronger effect = lower value 1.06 | S. cerevisiae deletion strains, locus YML016C, strain PPZ1, stronger effect = lower value 1.02 | S. cerevisiae deletion strains, locus YML032C, strain rad52, stronger effect = lower value 1.01 | S. cerevisiae deletion strains, locus YML120C, strain ndi1, stronger effect = lower value 0.989 | S. cerevisiae deletion strains, locus YML124C, strain tub3, stronger effect = lower value 1.01 | S. cerevisiae deletion strains, locus YMR058W, strain fet3, stronger effect = lower value 1 | S. cerevisiae deletion strains, locus YMR078C, strain ctf18, stronger effect = lower value 1.02 | S. cerevisiae deletion strains, locus YMR125W, strain sto1, stronger effect = lower value 0.99 | S. cerevisiae deletion strains, locus YMR129W, stronger effect = lower value 0.996 | S. cerevisiae deletion strains, locus YMR205C, strain PFK2, stronger effect = lower value 0.968 | S. cerevisiae deletion strains, locus YMR223W, strain ubp8, stronger effect = lower value 1.03 | S. cerevisiae deletion strains, locus YMR231W, strain pep5, stronger effect = lower value 0.994 | S. cerevisiae deletion strains, locus YMR263W, strain SAP30, stronger effect = lower value 1.02 | S. cerevisiae deletion strains, locus YMR307W, strain GAS1, stronger effect = lower value 0.994 | S. cerevisiae deletion strains, locus YNL067W, strain RPL9B, stronger effect = lower value 1.05 | S. cerevisiae deletion strains, locus YNL071W, strain lat1, stronger effect = lower value 1 | S. cerevisiae deletion strains, locus YNL183C, strain NPR1, stronger effect = lower value 1 | S. cerevisiae deletion strains, locus YNL209W, strain ssb2, stronger effect = lower value 1 | S. cerevisiae deletion strains, locus YNL233W, strain BNI4, stronger effect = lower value 1.05 | S. cerevisiae deletion strains, locus YNL248C, strain rpa49, stronger effect = lower value 1.01 | S. cerevisiae deletion strains, locus YNL250W, strain rad50, stronger effect = lower value 1.05 | S. cerevisiae deletion strains, locus YNL271C, strain bni1, stronger effect = lower value 1.02 | S. cerevisiae deletion strains, locus YNL298W, strain CLA4, stronger effect = lower value 1.01 | S. cerevisiae deletion strains, locus YNL307C, strain MCK1, stronger effect = lower value 1.02 | S. cerevisiae deletion strains, locus YNL322C, strain KRE1 (second series), stronger effect = lower value 0.997 | S. cerevisiae deletion strains, locus YNR049C, strain mso1, stronger effect = lower value 0.985 | S. cerevisiae deletion strains, locus YNR052C, strain pop2, stronger effect = lower value 1.03 | S. cerevisiae deletion strains, locus YOL006C, strain TOP1, stronger effect = lower value 1.04 | S. cerevisiae deletion strains, locus YOL012C, strain htz1 0.707 | S. cerevisiae deletion strains, locus YOL147C, strain pex11, stronger effect = lower value 1.01 | S. cerevisiae deletion strains, locus YOR001W, strain rrp6, stronger effect = lower value 1.02 | S. cerevisiae deletion strains, locus YOR061W, strain CKA2, stronger effect = lower value 1 | S. cerevisiae deletion strains, locus YOR069W, strain VPS5, stronger effect = lower value 1.01 | S. cerevisiae deletion strains, locus YOR070C, strain gyp1, stronger effect = lower value 0.997 | S. cerevisiae deletion strains, locus YOR080W, strain dia2, stronger effect = lower value 0.996 | S. cerevisiae deletion strains, locus YOR083W, strain WHI5, stronger effect = lower value 1.03 | S. cerevisiae deletion strains, locus YOR106W, strain vam3, stronger effect = lower value 1.03 | S. cerevisiae deletion strains, locus YOR136W, strain idh2, stronger effect = lower value 1.02 | S. cerevisiae deletion strains, locus YOR144C, strain elg1, stronger effect = lower value 1.01 | S. cerevisiae deletion strains, locus YOR184W, strain ser1, stronger effect = lower value 1 | S. cerevisiae deletion strains, locus YOR231W, strain MKK1, stronger effect = lower value 1.02 | S. cerevisiae deletion strains, locus YOR265W, strain rbl2, stronger effect = lower value 1 | S. cerevisiae deletion strains, locus YOR270C, strain vph1, stronger effect = lower value 1.01 | S. cerevisiae deletion strains, locus YOR290C, strain snf2, stronger effect = lower value 0.942 | S. cerevisiae deletion strains, locus YOR316C, strain cot1, stronger effect = lower value 1.01 | S. cerevisiae deletion strains, locus YPL051W, strain arl3, stronger effect = lower value 1.03 | S. cerevisiae deletion strains, locus YPL078C, strain atp4, stronger effect = lower value 1.02 | S. cerevisiae deletion strains, locus YPL106C, strain sse1, stronger effect = lower value 0.981 | S. cerevisiae deletion strains, locus YPL240C, strain hsp82, stronger effect = lower value 1 | S. cerevisiae deletion strains, locus YPL241C, strain CIN2, stronger effect = lower value 1 | S. cerevisiae deletion strains, locus YPL256C, strain CLN2, stronger effect = lower value 1.05 | S. cerevisiae deletion strains, locus YPR119W, strain clb2, stronger effect = lower value 1.01 | S. cerevisiae deletion strains, locus YPR141C, strain kar3, stronger effect = lower value 1.02 | S. cerevisiae deletion strains, locus YPR163C, strain tif3, stronger effect = lower value 1.02 | S. cerevisiae deletion strains, locus YPR167C, strain met16, stronger effect = lower value 1.01 | S. cerevisiae deletion strains, strain wtn01, stronger effect = lower value 1.02 | S. cerevisiae strains, strain wild type, stronger effect = lower value 1.02

— PubChem BioAssay AID1159580 (chemical genetic matrix, 2015)
